According to PubChem BioAssay (NCI):
About 83,000 compounds went through this panel and 20% of them were active in at least one assay; those are over-represented in the sample as a whole.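 Testing used 96-well plates and a 48-hour single-concentration exposure. Example: -40 means 40% of the starting cells died.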 The source made the active and inactive calls. How the source made its calls: active means growth percent below 10; inactive means the rest.

system: DU-145 prostate; assay: NCI-60 one-dose screen, 48 h (100 = growth as untreated, 0 = no growth, -100 = all killed); settings: 10 µM unless noted

Row | SMILES | growth
1 | COc1ccc(C2CC(c3ccc(OC)c(OC)c3)=NN2C(=O)c2cc(OC)c(OC)c(OC)c2)c(OC)c1 (configuration not stated) | 101% (inactive)
2 | CCOC(=O)c1c2c(c(C)n1Cc1ccc(OC)cc1)-c1nc(N)ncc1CC2 | 116% (inactive)
3 | O=C1N(C2CCCCC2)C(=O)N1C1CCCCC1 | 38.7% (inactive)
4 | O=c1ccn(C2OC(CO)C(O)C2F)c(=O)[nH]1 (configuration not stated) | 119% (inactive)
5 | CCCn1cnc2c1c(=O)n(CCCCC(C)=O)c(=O)n2C | 118% (inactive)
6 | CCCCc1nc(Cl)c(CO)n1Cc1ccc(-c2ccccc2-c2nn[nH]n2)cc1 | 110% (inactive)
7 | COc1ccc(C2CC(c3cccc(Nc4ccnc5cc(Cl)ccc45)c3)=NN2C=O)cc1 (configuration not stated) | 2.95% (active)
8 | O=c1c(O)cccn1CCCNCCCN(CCCn1cccc(O)c1=O)CCCn1cccc(O)c1=O | 112% (inactive)
9 | COc1ccc2nc(-c3ccc(-n4cncc4-c4ccc(OC)c(N)c4)cc3)sc2c1 | 119% (inactive)
10 | Cc1cc(NC(=O)Nc2cc(Cl)ccc2C)no1 | 111% (inactive)
11 | O=C1NCN(c2ccccc2)C12CCN(CCCC(c1ccc(F)cc1)c1ccc(F)cc1)CC2 | 76% (inactive)
12 | CCC(O)C(C)(C)C (configuration not stated) | 108% (inactive)
13 | COc1ncc(-c2ccc3nccc(C#CCN4CCN(S(C)(=O)=O)CC4)c3c2)cc1NS(=O)(=O)c1ccc(F)cc1F | 17.9% (inactive)
14 | O=C(Nc1ccc(Cl)cc1)c1cc2c(cc1O)[nH]c1ccccc12 | 28.4% (inactive)
15 | O=C1c2ccccc2C(=O)c2c1cccc2-n1nnc2ccccc21 | 108% (inactive)
16 | Cc1nn(-c2ccccc2)c2c1oc(=O)c1cc(Cl)ccc12 | 169% (inactive)
17 | CCC1=C(c2ccc(OC)cc2)C(C)(C)Oc2c1ccc(O)c2CN1CCCC1 | 64.8% (inactive)
18 | O=C(NCCc1ccccc1)C1CCC(=O)N1Cc1ccc(Br)cc1 (configuration not stated) | 109% (inactive)
19 | N#Cc1ccc(NC(=O)Nc2ccc(Oc3ccc(NC(=O)Nc4ccc(C#N)cc4)cc3)cc2)cc1 | 35.3% (inactive)

Row | SMILES | growth
20 | COc1ccc2c(c1)C(=O)c1c-2c(OCCN(C)C)nc2cc(OC)ccc12 | 29% (inactive)
21 | O=C(Nc1cccc([N+](=O)[O-])c1)c1cccc(C(=O)Nc2cccc([N+](=O)[O-])c2)c1 | 84.5% (inactive)
22 | CCCCCCCCCCCCCCCCCC1=NC(C)(C)CN1CCO | 2.01% (active)
23 | COc1ccc(OC)c(NC(=O)c2cc3oc4ccccc4c3cc2O)c1 | 106% (inactive)
24 | CN1C(=O)/C(=C/c2nc(-c3cccc(F)c3)n3ccccc23)c2ccccc21 | 82.6% (inactive)
25 | O=C(CN1CCCCC1)Sc1nnc2sc3ccccc3n12 | 112% (inactive)
26 | C[C@]12CC[C@@H]3c4ccc(O)c([N+](=O)[O-])c4CC[C@H]3[C@@H]1CC[C@@H]2NS(=O)(=O)c1cccc(Br)c1 | 52.7% (inactive)
27 | Cc1ccsc1/C=C/C1=NCCCN1C | 112% (inactive)
28 | CCCCCCCCCCSc1ncnc2nc[nH]c12 | 75% (inactive)
29 | C[n+]1c2ccccc2c(NC2CCNCC2)c2[nH]c3ccccc3c21 | -1.88% (active)
30 | COc1cccc2c1O/C(=C\c1c([N+](=O)[O-])ncn1C)C2=O | 102% (inactive)
31 | CC[C@@H]1OC(=O)[C@H](C)[C@@H](O[C@H]2C[C@@](C)(OC)[C@@H](O)[C@H](C)O2)[C@H](C)[C@@H](O[C@@H]2O[C@H](C)C[C@H](N(C)C)[C@H]2O)[C@](C)(O)C[C@@H](C)[C@@H]2N[C@@H](COCCOC)O[C@H]([C@H]2C)[C@]1(C)O | 100% (inactive)
32 | O=C1C[C@@H]2/C(=C(O)\C=C\c3ccccc3)C(=O)C=C[C@@H]2O1 | -16.8% (active)
33 | Cc1cc2c(cc1[N+](=O)[O-])NC(CNC(C)C)CC2 (configuration not stated) | 105% (inactive)
34 | CCCCN(CCCC)CCCOC(=O)c1ccc(N)cc1 | 88.2% (inactive)
35 | C=C(C[C@](O)(C(=O)/C=C/c1ccc(Cl)cc1)C(=O)OC)c1ccccc1 | 97.4% (inactive)
36 | CCN1C[C@@H](C)n2c(c(O)c3c(=O)n(Cc4ccc(F)c(Cl)c4)nc(C(=O)NC)c32)C1=O | 22.6% (inactive)
37 | Cc1nnc(Nc2ccc(NC(=O)Nc3ccc(Cl)cc3)cc2)c2ccccc12 | 57.8% (inactive)
